Most compounds without a hit are left out; they make up all but 4.4% or so of the library.
tim10-1 inh: growth inhibitors of tim10-1 mutant yeast. S. cerevisiae tim10-1 ts strain growth, BacTiter-Glo, 24 h. inhibition, % at 20 µM. 2.2% of 330,000 active. AID 463190;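 active means inhibition of at least 40%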;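 further: mutant grown at 25 °C; 0% = DMSO wells with yeast and 100% = wells holding no yeast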
PfHsp90 yeast 2: growth inhibition of yeast expressing Plasmodium Hsp90; S. cerevisiae expressing PfHsp90, BacTiter-Glo ATP, 48 h; yeast lacking PDR1 and PDR3 efflux regulators; inhibition, % at 9.4 µM; 0.32% of 310,000 active; AID 504621;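 active means every replicate shows inhibition above about 80%, whatever the replicate mean, limit read from the data; inconclusive means mean inhibition reaches the set limit but some replicate falls short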;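 further: 0% = DMSO neutral controls and 100% = 20 µM radicicol positive controls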
SKKanGAS inh: inhibitors of SKKanGAS S. pyogenes growth in kanamycin (SK-promoter or general growth effect); BacTiter-Glo, 6 h; inhibition, % at 7.5 µM; 1.3% of 300,000 active; AID 1662;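 active means mean replicate score, as percent of positive control median, at least 50; inconclusive means mean below 50 but one replicate at or above 50; inactive means mean and every replicate below 50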;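 further: strain carries kanamycin resistance gene driven by streptokinase promoter and grows in 40 µg/ml kanamycin; loss of luminescence reflects streptokinase promoter inhibition or plain growth inhibition; 0% = median of DMSO wells and 100% = positive control at its reference dose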
TIM10 inh: inhibits growth of TIM10 yeast strain; S. cerevisiae TIM10 strain growth, BacTiter-Glo luminescence, 24 h; inhibition, % at 10 µM; 1.4% of 330,000 active;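 active means inhibition of 40% or more at the single tested concentration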;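 further: wild-type TIM10 isogenic control strain grown at permissive 25 °C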
tim23-1 inh: growth inhibitors of tim23-1 mutant yeast | S. cerevisiae tim23-1 growth, BacTiter-Glo luminescence, 24 h | inhibition, % at 20 µM | 1.3% of 330,000 active;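 active means growth inhibition of the mutant yeast at or above 50%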;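 further: temperature-sensitive mutant grown at 25 °C; plate controls were DMSO-treated mutant yeast for no effect and medium wells lacking yeast for full effect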
tim10 confirm: TIM10 yeast growth inhibition, confirmed; shares compounds with TIM10 inh; S. cerevisiae tim10 strain growth, BacTiter-Glo luminescence, 24 h; inhibition, % at 10 µM; 63% of 4,600 active;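 active means inhibition of yeast growth at or above a set limit in either of two replicates at 10 µM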;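 further: this counterscreen used the strain with wild-type TIM10; 0% = yeast with DMSO and 100% = medium wells lacking yeast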
An asterisk follows results filed as active; u = inconclusive; x = no result given.

SMILES	tim10-1 inh	PfHsp90 yeast 2	SKKanGAS inh	TIM10 inh	tim23-1 inh	tim10 confirm
CN(C)S(=O)(=O)c1cccc(NC(=O)/C=C/c2ccc(S(=O)(=O)N3CCOCC3)cc2)c1	1.7	-7.4	x	3.5	4.7	x
C/C=C(/C)C(=O)OC1c2c(ccc3ccc(=O)oc23)OC(C)(C)C1OC(C)=O (stereo unspecified)	38.7	27.5	2.7	42.1*	34.1	2.4
O=C1CCNc2cc3ccccc3cc21	31.7	13.3	-5.6	42.1*	14.4	30.9
FC(F)(F)c1ccc(NC(=S)NCc2ccccc2)cc1	36.3	-0.1	31.6	45.4*	42.8	46.6*
Cc1ccc(NC(=O)Cn2c(=O)c3cccn3c3ccccc32)c(Cl)c1	6.8	-5.5	3.1	4.0	10.5	x
Cc1noc(C)c1NC(=O)N(C)C[C@H]1Oc2ccc(NS(=O)(=O)c3cccs3)cc2C(=O)N([C@H](C)CO)C[C@@H]1C	-3.5	-0.4	x	-2.3	-23.6	x
O=C(N/N=C/c1ccccn1)c1ccc(N/N=C/c2ccccn2)cc1	28.4	2.4	1.0	62.0*	18.4	33.9*
COc1ccc(CNC(=O)C2CC(=O)N(C3CCCC3)C2)cc1 (stereo unspecified)	-15.4	-1.9	-6.0	-5.5	-16.8	x
CCOc1ccc(C(=O)O/N=C(\N)c2ccccn2)cc1	38.0	42.9	6.9	42.1*	37.9	35.7*
Cc1ccc(C(=O)O)cc1N1C(=O)c2cccc3c([N+](=O)[O-])ccc(c23)C1=O	7.7	-24.1	12.9	1.8	12.0	x
Cc1ccc(C2=NS(=O)(=O)N(C)C(C(=O)Nc3ccc(F)cc3F)=C2)cc1	5.1	17.1	2.1	4.0	-6.8	x
S=C(NCC1CCCCC1)Nc1ccc(Oc2ccccc2)cc1	39.7	-9.6	54.3*	54.0*	23.0	30.4*
CC1(C)SC(=S)N(/N=C/c2ccccc2O)C1N(O)C(=O)Nc1ccccc1 (stereo unspecified)	-4.0	-8.6	24.3	-1.5	20.9	x
Cc1ccc(C(=O)C(C(=O)/C=C/c2ccccc2)=C2SCCCS2)cc1	36.7	18.6	-2.2	51.7*	31.6	-16.1
Cn1ccsc1=NC(=O)c1ccc(Cl)c([N+](=O)[O-])c1	-0.8	9.6	-2.4	-6.9	-0.7	x
CCC(C)(C)NC(=S)Nc1ccccc1C	-9.5	0.1	-3.4	0.2	9.9	x
C/C(=N\NC(N)=S)c1ccc(-n2ccnc2)cc1	9.7	-17.1	5.0	-3.5	14.5	x
CC(=O)Nc1ccc(S(=O)(=O)NNC(=S)NCc2ccco2)cc1	7.0	12.8	-0.7	-2.9	-10.5	x
COc1cc(C(=O)Oc2c(CN3CCOCC3)cc(Cl)c3cccnc23)cc(OC)c1OC	28.7	1.3	0.2	16.4	24.0	x
O=C(CC(c1ccccc1)c1ccccc1)Nc1ccc(C(=O)O)cc1	-6.1	4.2	0.1	6.9	6.1	x
COc1ccc(NC(=S)NCCC(c2ccccc2)c2ccccc2)c(OC)c1	23.2	-15.7	18.4	45.3*	13.0	30.9*
Cc1cc(C)cc(-n2ncc3c2CCCC3NC(=O)CCN2Cc3ccccc3C2=O)c1 (stereo unspecified)	15.2	5.7	-1.7	12.9	6.2	x
Cc1ccc(C2=NN=C(NC(=O)C(F)(F)F)SC2)cc1	x	-11.6	x	x	x	x
CCN(CC)S(=O)(=O)c1ccc(/C=C/C(=O)OCC(=O)NCc2cccs2)cc1	14.4	23.5	x	0.9	19.6	x
CCOc1ccc(NC(=S)NC23CC4CC(CC(C4)C2)C3)cc1	-2.9	31.6	-3.0	-4.3	-8.2	x
SMILES	tim10-1 inh	PfHsp90 yeast 2	SKKanGAS inh	TIM10 inh	tim23-1 inh	tim10 confirm
CC1CCc2c(C(=O)Nc3nccs3)csc2C1 (stereo unspecified)	34.2	-36.5	-8.7	43.5*	42.7	43.4*
O=C(NC(=S)Nc1ccc2c(c1)OCCO2)c1cccc2ccccc12	38.8	4.0	32.7	44.1*	40.0	48.3*
COC(=O)[C@@H](NC(=O)NCCC1=CCCCC1)C(C)C	10.0	1.3	0.1	49.1*	6.2	-16.0
COc1ccc(NC(=O)c2ccc(NC(=O)c3nc4nc(C)cc(C)n4n3)cc2)cc1	1.8	12.8	x	42.5*	3.1	25.7
Cc1c(-c2ccccc2)c(=O)oc2ccc(O)cc12	19.2	-19.0	-4.5	-25.8	21.0	x
CSc1ncccc1C(=O)Nc1cccc(S(=O)(=O)N(C)c2ccccc2)c1	7.9	-56.3	x	5.7	34.2	x
O=C(CCC(=O)Nc1nnc(C2CCCCC2)s1)NCc1ccccc1	2.3	-8.3	0.9	54.8*	12.2	-3.0
CCCCCOCC1CC(C/C(C)=N/NC(N)=S)C(=O)O1 (stereo unspecified)	12.2	19.0	-6.0	6.0	6.9	x
O=C1OC(c2ccccc2)=C/C1=C/c1cccs1	12.3	0.3	-2.9	46.3*	42.9	-35.2
COc1ccc(N2CCN(C(=O)c3ccc(Oc4ccc(C(F)(F)F)cn4)cc3)CC2)cc1	24.4	4.1	0.6	44.3*	26.1	40.7*
CCCCOC(=O)c1ccc(NC(=O)c2ccoc2C)cc1	34.3	5.4	2.6	41.1*	27.0	2.4
CC(=O)Nc1ccc(/C=N/Nc2nc3ccccc3[nH]2)cc1	0.0	-1.8	-15.1	8.9	-8.9	x
COc1cnc(-c2ccccn2)nc1Sc1c(Cl)cccc1Cl	34.5	x	-9.1	49.9*	18.6	37.8*
CCOC(=O)c1cnn(-c2nc(-c3ccc(F)cc3)cs2)c1C(F)(F)F	24.8	-8.8	38.8	45.3*	22.8	25.9
Cc1ccc(NC(=O)c2cnc(N3CCN(c4ccccn4)CC3)c3ccccc23)c(Br)c1	x	-35.8	-4.0	x	x	x
O=C1NC(=O)C(Cc2ccc(O)cc2)N1 (stereo unspecified)	x	10.4	x	x	x	x
COc1ccc2oc(C(=O)OCC(=O)NCc3ccc(OC)c(OC)c3)c(C)c2c1	-0.9	x	x	-4.8	7.0	x
CC1CCN(C(=O)c2ccc(NC3=C(Cl)C(=O)N(Cc4ccccc4)C3=O)cc2)CC1	21.6	x	x	41.4*	39.6	42.0*
O=C(CCCCC(=O)NN=Cc1ccccc1O)NN=Cc1ccccc1O	x	9.9	x	x	x	x
Cc1cccc(-c2cc(C(=O)Nc3sc(C)c(C)c3C(N)=O)c3ccccc3n2)c1	30.3	1.3	13.3	12.0	31.9	x
COc1ccccc1Nc1nc(C)cc(C)n1	4.5	-7.3	-1.5	-4.3	1.6	x
COc1ccc(C(=O)Nc2ccccc2C(=O)NCc2ccco2)cc1OC	28.6	-3.3	9.7	30.1	37.0	x
CC1CCN(C2=C(NS(=O)(=O)c3ccc(Br)cc3)C(=O)c3ccccc3C2=O)CC1	21.2	-62.5	29.0	25.7	40.6	x
Oc1cc(OCc2ccccc2)ccc1-c1[nH]ncc1-c1ccccc1	-25.2	105.0*	73.1*	49.9*	30.1	45.9*
CSc1ccc2c(c1)N(CCC1CCCCN1C)c1ccccc1S2 (stereo unspecified)	23.0	-5.7	11.0	52.5*	17.0	29.1
CCOc1ccc(Oc2ccc(NS(=O)(=O)c3cc(C(=O)O)ccc3Cl)cc2)cc1	7.6	-3.2	x	7.7	7.3	x
O=C(/C=C/c1cccc(F)c1)Nc1ccc(S(=O)(=O)N2CCOCC2)cc1	10.8	-6.2	x	67.8*	24.5	45.0*

Screens as filed in PubChem.
